# Results taken from the supplement of paper PMC10732440.
# ± gives the standard deviation of the averaged measurements.
# System: Caenorhabditis elegans N2 infected with Nematocida parisii ERTm1
# Assay: progeny production relative to DMSO uninfected control; higher = more progeny despite microsporidia infection (inhibition of infection with low host toxicity)
# Conditions: infection time 6 days
# Outline: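 Wild-type C. elegans L1 larvae, synchronised by bleaching, were added at 100 per well to 96-well plates containing K-medium, E. coli OP50 and 15,000 N. parisii spores/μL, and compound was pinned in to 100 μM or 40 μM in 1% DMSO. The plates were shaken at 21°C for 6 days, after which worms were stained with Rose Bengal, scanned on a flatbed scanner and counted using WorMachine. Each compound and dose was run three times. Progeny production is expressed as a percentage of wells with vehicle but no spores, averaged over the replicates.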
Compound,progeny production (40 µM) [%],progeny production (100 µM) [%]
Cc1onc(-c2ccccc2)c1-c1ccc(S(N)(=O)=O)cc1,3.75 ± 1.8,7.71 ± 5.3
O=c1oc2ccc(Br)cc2cc1CSc1ncc[nH]1,6.6 ± 2.9,11.1 ± 7.2
O=S(=O)(NCB(O)O)c1cc2c(Cl)ccc(Cl)c2s1,4.07 ± 0.53,15.8 ± 20
CCc1cc(Cc2cnc(N)nc2N)cc2c1N(C)CCC2C (stereo not given),11.7 ± 8.4,4.65 ± 0.53
NC(=O)c1cnc2ccc(S(=O)(=O)c3ccccc3)cc2c1Nc1ccc(O)cc1,6.94 ± 3.1,17.7 ± 11
Nc1cccc(-c2nc(N)nc(NC3Cc4ccccc4C3)n2)c1,8.19 ± 3.8,20.6 ± 10
COc1ccc(C)cc1NC(=O)c1ccc(S(=O)(=O)N2CCCCC2)cc1,7.49 ± 1.3,19.4 ± 16
N#C/C(=C1/SC[C@H](c2ccc(Cl)cc2Cl)S1)n1ccnc1,3.11 ± 0.38,4.59 ± 2.5
Nc1ccc2oc(=O)ccc2c1I,3.87 ± 2.3,7.24 ± 3.6
COC(=O)Nc1nc2cc([S+]([O-])c3ccccc3)ccc2[nH]1 (stereo not given),6.27 ± 3.5,23 ± 20
COc1cc(Cc2cc(N)nc(N)n2)cc(OC)c1OC,5.56 ± 1.2,19.2 ± 12
N[C@@H]1CN(c2c(F)cc3c(=O)c(C(=O)O)cn([C@@H]4C[C@@H]4F)c3c2Cl)CC12CC2,9.37 ± 3.9,13.4 ± 6.8
O=C(O)COc1cccc2c1CC[C@](O)(COC(=O)N(c1ccccc1)c1ccccc1)C2,4.24 ± 0.25,15.6 ± 8.1
CCNC(=O)Nc1cn2c(-c3ncc(CC)cn3)cc(-c3cccnc3)cc2n1,3.09 ± 1.5,6.08 ± 4.7
CC(N)C12CC3CC(CC(C3)C1)C2 (stereo not given),3.85 ± 0.59,6.21 ± 1.8
CCC(C)(C)c1ccc(CC(C)CN2C[C@@H](C)O[C@@H](C)C2)cc1 (stereo not given in full),4.64 ± 0.33,23 ± 23
O=C(NCc1ccc2c3c(cccc13)C(=O)N2)c1cccs1,6.15 ± 4.4,9.75 ± 6.2
CC(=O)N1CCN(c2ccc(OCC3COC(Cn4ccnc4)(c4ccc(Cl)cc4Cl)O3)cc2)CC1 (stereo not given),5.16 ± 2.3,18 ± 6.4
Cc1ncc([N+](=O)[O-])n1CC(O)CN1CCOCC1 (stereo not given),9.17 ± 4.5,12.3 ± 8.3
COc1ccc(CNC(=O)C2CCN([C@H](C)c3cccc4ccccc34)CC2)cc1,4.66 ± 2.1,15.7 ± 6.6
Cc1c(N)cccc1Cn1ccc(OCCc2cccs2)cc1=O,7.99 ± 2.1,15.6 ± 15
[N-]=[N+]=N[C@H]1C[C@H](n2ccc(=O)[nH]c2=O)O[C@@H]1CO,4.8 ± 1.5,11.5 ± 5.3

Compound,progeny production (40 µM) [%],progeny production (100 µM) [%]
Cc1cccc(CC(=O)N[C@H]2CCOC2=O)c1,3.04 ± 0.7,6.81 ± 3.6
O=C(NC(=O)N1CCCc2ccccc21)c1cccc(Cl)c1,2.7 ± 0.83,19.9 ± 14
CCOC(=O)N[C@@H]1CC[C@@H]2[C@@H](C1)C[C@H]1C(=O)O[C@H](C)[C@H]1[C@H]2/C=C/c1ccc(-c2cccc(F)c2)cn1,4.47 ± 3.1,9.38 ± 3.8
Clc1cccc(-c2nnc(-c3ccccc3)o2)c1,1.33 ± 1.1,4.24 ± 2.4
CC(=O)Nc1cc(NS(=O)(=O)c2ccc(Cl)cc2)cc2c(Cl)[nH]nc12,5.97 ± 4.1,8.68 ± 4
N#Cc1cc([N+](=O)[O-])ccc1Oc1ccccc1Cl,5.2 ± 2,14.5 ± 8.1
COC(=O)Nc1nc2cc(Sc3ccccc3)ccc2[nH]1,7.64 ± 3.1,29.3 ± 18
O=C1NC(=S)N/C1=C\c1cc(Br)cc(Br)c1O,6.18 ± 0.84,10.2 ± 8.1
O=C(O)/C=C/C=C/c1cccc(Oc2cc(Cl)cc(Cl)c2)c1,7.69 ± 2.2,13 ± 7.6
CCCCCc1ccc(C(=O)NCCn2cc(CCCCCc3c[nH]c(N)n3)nn2)cc1,8.32 ± 7.4,2.61 ± 1.4
Cn1cc(NC(=O)c2cc(NC(=O)c3ccc(/C=C/c4cnc5ccccc5c4)cc3)cn2C)cc1C(=O)NCCN1CCOCC1,7.6 ± 3.5,15.5 ± 5.6
C=C(C)[C@@H]1CC[C@]2(C(=O)O)CC[C@]3(C)[C@H](CC[C@@H]4[C@@]5(C)CC[C@H](O)C(C)(C)[C@@H]5CC[C@]43C)[C@@H]12,6.56 ± 0.21,9.57 ± 2
CN(C(=O)C1(c2ccc(Cl)cc2)CCC1)c1ccccc1,2.68 ± 1.6,14.9 ± 2.4
COCCn1cnc2c(O)nc(Nc3ccccc3)nc21,8.43 ± 4.5,17.6 ± 6.1
CC[C@H](NC(=O)[C@H](C)NC)C(=O)N1C[C@@H](O)C[C@H]1Cc1c(-c2[nH]c3cc(F)ccc3c2C[C@@H]2C[C@H](O)CN2C(=O)[C@H](CC)NC(=O)[C@H](C)NC)[nH]c2cc(F)ccc12,6.99 ± 3.1,17.7 ± 7.7
Cc1oncc1C(=O)Nc1ccc(C(F)(F)F)cc1,3.59 ± 1.6,6.66 ± 5
COc1ccc(SC(=O)N[C@H](CCC(=O)O)C(=O)O)cc1,9.06 ± 7.1,11.3 ± 0.6
CCCCN1C[C@H](O)[C@@H](O)[C@H](O)[C@H]1CO,4.97 ± 3.5,13.9 ± 3.7
COc1ccc(NC(=O)CC2Sc3ncnn3C2=O)cc1 (stereo not given),8.48 ± 3.4,14.8 ± 8.1
Oc1c(C(Nc2nc3ccccc3s2)c2ccc(OC(F)F)cc2)ccc2cccnc12 (stereo not given),3.08 ± 0.27,9.48 ± 12
Nc1nc(O)c(Br)c(-c2cccc(Cl)c2)n1,4.12 ± 0.52,12.1 ± 5.2
O=C(c1nc2c(C(F)(F)F)cc(C3CC3)cn2c1Cl)N1CCN([C@H]2CC[C@H](O)CC2)C(=O)C1,3.88 ± 1.4,14.2 ± 1.2

Compound,progeny production (40 µM) [%],progeny production (100 µM) [%]
Nc1cc(-c2nc3ccccc3[nH]2)n[nH]c1=O,6.4 ± 6.5,10.7 ± 4.7
CSC[C@H]1CN(Cc2c[nH]c3c(N)ncnc23)C[C@@H]1O,8.02 ± 2.9,15.3 ± 10
c1cc(CN2CCCNCCNCCCNCC2)ccc1CN1CCCNCCNCCCNCC1,2.33 ± 1,9.51 ± 8.6
O=C(Nc1nnc(-c2ccccc2)o1)c1ccc(F)cc1,5.03 ± 1.8,6.37 ± 4.7
Nc1nc(C(F)(F)F)cc2c1[nH]c(=O)n2Cc1ccccc1,2.69 ± 0.61,17.2 ± 1.5
COc1cc(C2C3=C(CC(C)(C)CC3=O)Nc3ccccc3N2C(C)=O)ccc1OCc1ccccc1 (stereo not given),2.3 ± 0.93,15.1 ± 15
O=C(Nc1nnc(-c2ccc(Cl)cc2)o1)c1ccc(F)cc1,9.22 ± 7.4,12.6 ± 4.1
CCC[C@@H]1C[C@@H](C(=O)N[C@@H]([C@H]2O[C@H](SC)[C@H](O)[C@@H](O)[C@H]2O)[C@H](C)Cl)N(C)C1,6.74 ± 4.3,7.36 ± 5.1
CCNC(=O)Nc1cc2c(-c3ccnc(C)c3)ccc(CNC(=O)OC)c2cn1,4.61 ± 1.9,17.2 ± 9.9
O=C(CCc1ccc2c(c1)OCO2)NCc1ccc(-c2ccccc2F)cc1,5.04 ± 3.2,14 ± 6.8
CCc1cc(O)c(Oc2cccnc2N)cc1F,6.17 ± 3.4,10.2 ± 5.5
Cc1cc(Nc2ccc(F)cc2)nc(SCc2nc3ccccc3[nH]2)n1,3.08 ± 0.71,16.7 ± 14
O=c1[nH]c(=O)n(Cc2cccc(Oc3ccccc3)c2)cc1Nc1ccccc1,4.29 ± 3.5,9.39 ± 4.3
O=c1cc(NCCCN[C@@H]2CCOc3c(Br)cc(Br)cc32)[nH]c2ccsc12,5.52 ± 2.9,8.91 ± 4
O=C(NCc1ccccc1Cl)c1cnc2ccccc2n1,6.81 ± 1,12.1 ± 12
O=C(NN1C(=O)[C@@H]2[C@@H]3C=C[C@@H]([C@H]4C[C@@H]34)[C@@H]2C1=O)c1ccc(C(F)(F)F)cc1,3.22 ± 1.3,9.48 ± 4
Cc1c(CN(C)C(=O)/C=C/c2cnc3c(c2)C(C)(C)C(=O)N3)oc2ccccc12,6.13 ± 3.2,20.6 ± 20
O=C(Nc1[nH]c(=O)ncc1F)c1ccccc1,4.09 ± 0.71,23.8 ± 20
CC(=N)N1CC[C@H](SC2=C(C(=O)O)N3C(=O)[C@@H]([C@@H](C)O)[C@H]3C2)C1,4.18 ± 0.82,11.1 ± 7.9
COc1cc2c(O)c3c(c(-c4ccc5c(c4)OCO5)c2cc1OC)C(=O)OC3,4.37 ± 1.7,3.64 ± 3.2
OC1O[C@H](CSc2ccc(F)cc2)[C@@H](O)[C@H]1O (stereo not given in full),5.22 ± 0.52,9.44 ± 6.8
